Consider eight compounds from PubChem BioAssay (NCI).

The panel holds about 83,000 compounds, 20% with a hit somewhere; the sample as a whole holds those more often.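 Cells were grown in 96-well plates and exposed to the test compound at a single concentration for 48 hours; results are reported as percent growth, with values below 10 considered active.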 Unmarked numbers belong to inactive results. Calls of active or inactive are those of the source.

Test systems include SK-MEL-2 melanoma; SN12C renal; UO-31 renal; TK-10 renal; ACHN renal; CAKI-1 renal; A498 renal; CCRF-CEM leukemia; MOLT-4 leukemia; SR leukemia; RPMI-8226 leukemia; OVCAR-8 ovarian; OVCAR-5 ovarian; OVCAR-4 ovarian; SK-OV-3 ovarian; IGROV1 ovarian; OVCAR-3 ovarian; HS 578T breast; NCI/ADR-RES ovarian.
Common to all, as to assay: NCI-60 one-dose screen, 48 h (100 = growth as untreated, 0 = no growth, -100 = all killed)
Details in all cases: 10 µM unless noted

In the case of `CNS(=O)(=O)N1CCc2c(Br)c3c(c(OC)c2C1CCc1ccccc1)OCO3` (configuration not stated), the growth with SK-MEL-2 melanoma was -66.2% (active); with SN12C renal, -88.8% (active); with UO-31 renal it was -20.1% (active); in the test on TK-10 renal it was -0.435% (active); in the test on ACHN renal, 0.33% (active); with CAKI-1 renal, 5.41% (active). For the same compound, the growth with A498 renal is -69.5% (active); with CCRF-CEM leukemia it was 12.4%; in the test with MOLT-4 leukemia, 1.16% (active); in the test with SR leukemia it was 4.75% (active); with RPMI-8226 leukemia, 2.66% (active); with OVCAR-8 ovarian, 9.92% (active). Further, the growth was -40% (active) with OVCAR-5 ovarian; -2.26% (active) in the test with OVCAR-4 ovarian; 16.2% in the test on SK-OV-3 ovarian; -6.68% (active) with IGROV1 ovarian; -48.8% (active) in the test on OVCAR-3 ovarian; -22.4% (active) in the test with HS 578T breast.

Take `COc1ccc(Nc2ncnc3sc4c(c23)CCN(Cc2ccccc2)C4)cc1`: the growth was 87.4% with SK-MEL-2 melanoma; 85.4% with SN12C renal; 49% with UO-31 renal; 109% in the test on TK-10 renal; 77% in the test on ACHN renal; 52% with CAKI-1 renal. In addition, the growth was 91.9% in the test on A498 renal; 73.5% in the test on CCRF-CEM leukemia; 62.4% with MOLT-4 leukemia; 82.9% in the test with SR leukemia; 62.1% with RPMI-8226 leukemia; 82.8% in the test with OVCAR-8 ovarian. The growth in the test on OVCAR-5 ovarian was 106%; in the test on OVCAR-4 ovarian, 68.4%; in the test with SK-OV-3 ovarian, 102%; with IGROV1 ovarian it was 80.8%; with OVCAR-3 ovarian, 93.7%; in the test with HS 578T breast it was 74.8%. In the test with NCI/ADR-RES ovarian, the growth was 76.7%.

`O=C(CSc1nnc(-c2ccc(-c3nc4ccc(Cl)cc4[nH]3)cc2)o1)Nc1ccc(Br)cc1`: the growth was 5.03% (active) in the test with SK-MEL-2 melanoma; -22.3% (active) in the test on SN12C renal; 36.6% with UO-31 renal; 75.9% in the test on TK-10 renal; -69.1% (active) in the test on ACHN renal; 162% in the test with A498 renal. In addition, the growth was 9.42% (active) in the test on CCRF-CEM leukemia; 13.9% in the test with MOLT-4 leukemia; 17.1% in the test with SR leukemia; 8.9% (active) with RPMI-8226 leukemia; -31.8% (active) in the test with OVCAR-8 ovarian; 47.5% with OVCAR-5 ovarian. Moreover, the growth with OVCAR-4 ovarian is 16%; in the test on SK-OV-3 ovarian it was 73%; with IGROV1 ovarian it was 53.4%; with OVCAR-3 ovarian it was 9.66% (active); with HS 578T breast, -0.329% (active); with NCI/ADR-RES ovarian, 15%.

`NC(=O)c1ccc(-c2ccc3ncnc(N4CCc5cc(F)c(Cl)cc54)c3c2)cn1`: the growth in the test on SK-MEL-2 melanoma was 95.2%; in the test on SN12C renal, 61.9%; in the test on UO-31 renal, 33.1%; with TK-10 renal, 28.2%; with ACHN renal, 30.3%; with CAKI-1 renal, 31.1%. Moreover, the growth with A498 renal was 74.7%; in the test with MOLT-4 leukemia it was 18.4%; in the test on SR leukemia it was 15.2%; with RPMI-8226 leukemia it was 48.5%; with OVCAR-8 ovarian, 71.1%; in the test on OVCAR-5 ovarian, 73.5%. Besides, the growth with OVCAR-4 ovarian is 88.7%; with SK-OV-3 ovarian, 101%; with IGROV1 ovarian it was 2.18% (active); in the test on OVCAR-3 ovarian it was 64.8%; in the test on HS 578T breast, 55.4%; in the test on NCI/ADR-RES ovarian, 74.6%.

Take `COC(=O)CSC1=C(C)C(=O)C(OC)=C(OC)C1=O`: the growth in the test with SK-MEL-2 melanoma was 103%; in the test with SN12C renal, 96.2%; in the test on UO-31 renal, 80.7%; with TK-10 renal it was 106%; with ACHN renal, 96.4%; with CAKI-1 renal, 77.4%. The growth with A498 renal is 90.4%; in the test with MOLT-4 leukemia, 17.5%; in the test with SR leukemia it was 57%; in the test with OVCAR-8 ovarian it was 92.2%; in the test with OVCAR-5 ovarian, 110%; in the test on OVCAR-4 ovarian, 94.2%. Also, the growth in the test with SK-OV-3 ovarian was 100%; with IGROV1 ovarian, 106%; in the test on OVCAR-3 ovarian it was 91.8%; in the test on HS 578T breast it was 79.2%; in the test on NCI/ADR-RES ovarian, 96.6%.

For `CCCCN1C(=O)/C(=C\C(=O)c2cc3ccccc3oc2=O)c2ccccc21`, the growth with SK-MEL-2 melanoma is 79.8%; with SN12C renal, 56.2%; with UO-31 renal it was 32.1%; with TK-10 renal it was 57.7%; with ACHN renal it was 0.901% (active); with CAKI-1 renal, 70.8%. For the same compound, the growth in the test on A498 renal is 161%; in the test with CCRF-CEM leukemia, 25.5%; in the test with MOLT-4 leukemia, 3.77% (active); in the test on SR leukemia, -2.51% (active); in the test on RPMI-8226 leukemia, 23.7%; with OVCAR-8 ovarian it was 67.3%. Besides, the growth with OVCAR-5 ovarian was 96.7%; with OVCAR-4 ovarian, 83.9%; with SK-OV-3 ovarian, 110%; in the test with IGROV1 ovarian, 70.2%; in the test with OVCAR-3 ovarian, 34.3%; with HS 578T breast, 75.6%. The growth in the test on NCI/ADR-RES ovarian is 67.5%.

On to `COc1cc(C2CC(c3ccc(S(=O)(=O)NCCNc4nc(N(C)C)nc(N5CCOCC5)n4)cc3)=Nc3c(N)nc(N)nc3N2)cc(OC)c1OC` (configuration not stated), for which the growth with SK-MEL-2 melanoma was 108%; with SN12C renal it was 86.5%; in the test on UO-31 renal, 80.5%; in the test with TK-10 renal, 107%; with ACHN renal, 94.6%; in the test on CAKI-1 renal, 88.4%. In addition, the growth in the test with A498 renal was 79%; in the test with CCRF-CEM leukemia, 99.3%; with MOLT-4 leukemia it was 89.3%; with SR leukemia, 93.3%; in the test with RPMI-8226 leukemia it was 84.9%; with OVCAR-8 ovarian, 103%. The growth in the test with OVCAR-5 ovarian was 93.4%; in the test on OVCAR-4 ovarian it was 95.1%; with SK-OV-3 ovarian, 115%; in the test on IGROV1 ovarian, 105%; with OVCAR-3 ovarian, 105%; in the test on HS 578T breast, 76.6%. Besides, the growth with NCI/ADR-RES ovarian was 92.8%.

With `COC(=O)c1c(C(=O)OC)c2ccc3c4ccccc4ccc3n2c1C(=O)OC`, the growth is 108% with SK-MEL-2 melanoma; 95.6% in the test with SN12C renal; 87.8% with UO-31 renal; 103% with TK-10 renal; 109% with ACHN renal; 107% with CAKI-1 renal. In addition, the growth in the test on A498 renal is 129%; with CCRF-CEM leukemia, 101%; in the test on MOLT-4 leukemia, 114%; in the test on SR leukemia, 94.6%; in the test on RPMI-8226 leukemia, 104%; with OVCAR-8 ovarian it was 107%. Besides, the growth in the test with OVCAR-5 ovarian was 106%; with OVCAR-4 ovarian, 100%; in the test on SK-OV-3 ovarian, 109%; in the test on IGROV1 ovarian it was 114%; with OVCAR-3 ovarian, 75.8%; in the test on HS 578T breast, 92.7%. The growth in the test with NCI/ADR-RES ovarian is 112%.
